Measured values published in PubChem BioAssay (Tox21).
Inconclusive results are not listed. Unmarked numbers belong to inactive results. Calls of active or inactive are those of the source. Calls follow the shape of the dose curve; as a rule, active = well fitted cell-killing curve with a large enough effect in the repeat runs; inconclusive = weak or mixed curves, or effect the other way; inactive = flat fitted curve, though single readings scatter.

experiment: qHTS assay to identify small molecule antagonists of the retinoid acid receptor (RAR) signaling pathway - cell viability counter screen (AID 1159551); conditions: C3RL4 cells viability, ATP luminescence (CellTiter-Glo), 6 h; series mostly up to 92.4 µM; also: nearly all actives have a fitted effect of over 35% in size
From the text: U.S. Tox21 Program National Center for Advancing Translational Sciences [NCATS] NIH Chemical Genomics Center [NCGC] U.S. Environmental Protection Agency [EPA] National Institutes of Environmental Health Sciences [NIEHS] National Toxicology Program [NTP] U.S. Food and Drug Administration [FDA] Tox21 Assay Overview: All-trans Retinoic acid (atRA) is the potent natural metabolite of retinol and plays an important role in normal embryonic development and maintenance of cellular phenotype in adult animals. atRA is the activating ligand for the retinoic acid receptors (RARs) which form heterodimers with retinoid X receptors (RXRs) on the retinoic acid response element (RARE). Through activation of the RAR/RXRs nuclear receptors, atRA regulates the transcription of a large number of protein-coding genes and regulatory RNAs. Intracellular levels of atRA are controlled by the retinol signaling pathway (RSP) that regulates the biosynthesis and catabolism of atRA to maintain physiological levels. Chemicals that interfere with the RSP can cause abnormal intracellular levels of atRA and therefore are potential developmental toxicants. To assess compounds for the potential adverse effect on embryonic development through interfering with retinol signaling, a cell-based RARE luciferase reporter gene assay was used. C3RL4 cell line (OARSA/CFSAN/FDA, Laurel, MD) was used to screen Tox21 10K compound library for identifying inhibitors of the RSP. Also cytotoxicity was assessed by determining the viability of cells based on the quantitation of ATP.
Tox21 Assay Protocol Summary: C3RL4 cells were seeded at 1,000/well in 4 uL of assay medium into white solid 1,536-well tissue culture plates (Greiner Bio-One North America Inc. Monroe, NC) using a Multidrop Combi (Thermo Scientific, Waltham, MA) dispenser. After incubation at 37 C and 5% CO2 for an overnight, 23 nL of compounds dissolved in DMSO, positive control or DMSO only were transferred by a Pintool station (Kalypsys, San Diego, CA). One ul of 1 uM (final concentration) of Retinol was added right after the compound addition by using a Flying Reagent Dispenser (FRD) (Aurora Discovery, San Diego, CA). After 6 hr incubation at 37 C and 5% CO2, 5 uL of CellTiter-Glo reagent (Promega Corporation, Madison, WI) was added to each assay plate using an FRD. Luminescence was quantified on a ViewLux plate reader (PerkinElmer, Waltham, MA) after 30 min incubation at room temperature.
% is scaled to controls: 0 for no effect and ±100 for the full control effect.

| Compound | outcome | activity change, negative = cytotoxicity |
| --- | --- | --- |
| CCCC(=O)C(C)=O | inactive |  |
| Cc1ccccc1OCC(O)CO (stereo not given) | inactive |  |
| CC(C)(C)c1cc(CCC(=O)NN)cc(C(C)(C)C)c1O | inactive |  |
| CC1=CCC(C(C)C)=CC1 | inactive |  |
| CCCCCCCC/C=C\CCCCCCCC(=O)OCCCC |  | -0.376% [at 19 µM] |
| CC1(CO)CN(c2ccccc2)NC1=O (stereo not given) | inactive |  |
| Nc1ccc2cc(S(=O)(=O)O)cc(O)c2c1 | inactive |  |
| C[Si](C)(C)C | inactive |  |
| CCCC/C=C\CCCCCCCCCC=O | inactive |  |
| CC(C(=O)O)c1ccc2c(c1)CC(=O)c1ccccc1S2 (stereo not given) | inactive |  |
| CC(=O)N[C@@H](CCC(=O)O)C(=O)O | inactive |  |
| CN=C(NC#N)Nc1ccc(C2=NNC(=O)CC2C)cc1 (stereo not given) | inactive |  |
| COc1ccc(OC)c(Cl)c1 | inactive |  |
| CC[C@H](C)C(=O)O[C@H]1C[C@H](O)C=C2C=C[C@H](C)[C@H](CC[C@@H](O)C[C@@H](O)CC(=O)O)[C@H]21 | inactive |  |
| COc1nccnc1NS(=O)(=O)c1ccc(N)cc1 | inactive |  |
| CC(=O)CCCCn1c(=O)c2c(ncn2C)n(C)c1=O | inactive |  |
| CCN1CCc2nc(N)oc2CC1 | inactive |  |
| OCCC(F)(F)C(F)(F)C(F)(F)C(F)(F)C(F)(F)C(F)(F)C(F)(F)C(F)(F)F | inactive |  |
| CN(C)c1ccc(C=O)cc1 | inactive |  |
| COC(=O)CCc1ccc(OCC(O)CNC(C)C)cc1 (stereo not given) | inactive |  |

| Compound | outcome | activity change, negative = cytotoxicity |
| --- | --- | --- |
| CCCCCCCCC(=O)Cl | inactive |  |
| CO[C@@H]1[C@@H](OC(N)=O)[C@@H](O)[C@H](Oc2ccc3c(O)c(NC(=O)c4ccc(O)c(CC=C(C)C)c4)c(=O)oc3c2C)OC1(C)C | inactive |  |
| CNC(=O)[C@H]1O[C@@H](n2cnc3c(NCc4cc(Cl)ccc4OCc4cc(C)no4)ncnc32)[C@H](O)[C@@H]1N | inactive |  |
| OCCN(CCO)c1cccc(Cl)c1 | inactive |  |
| N[C@@H](CCC(=O)N[C@@H](CS)C(=O)NCC(=O)O)C(=O)O |  | 0.178% [at 19 µM] |
| COc1ccc(-c2cc(=O)c3c(O)cc(O[C@@H]4O[C@H](CO[C@@H]5O[C@@H](C)[C@H](O)[C@@H](O)[C@H]5O)[C@@H](O)[C@H](O)[C@H]4O)cc3o2)cc1O | inactive |  |
| Cc1cccc(C)c1NC(=O)c1ccccc1C(=O)O | inactive |  |
| O=C(O)C(=O)Cc1ccccc1 | inactive |  |
| NNc1nnc(NN)c2ccccc12 | inactive |  |
| COc1ccc2c(c1)C(=O)N(CCc1ccc(S(=O)(=O)NC(=O)NC3CCCCC3)cc1)C(=O)C2(C)C | inactive |  |
| Cc1c(I)c(=O)n(-c2ccccc2)n1C | inactive |  |
| C[C@H](CCC(=O)O)[C@H]1CC[C@H]2[C@@H]3C(=O)C[C@@H]4CC(=O)CC[C@]4(C)[C@H]3CC(=O)[C@]12C | inactive |  |
| CCCOC(OCCC)OCCC | inactive |  |
| CNS(=O)(=O)CCc1ccc2[nH]cc(C3CCN(C)CC3)c2c1 | inactive |  |
| CC(C)(C)OC(=O)c1ccc(O)cc1 | inactive |  |
| CCCCC(CC)COCCO (stereo not given) | inactive |  |
| OC[C@H](Cc1cccc(O)c1)[C@H](CO)Cc1cccc(O)c1 | inactive |  |
| CCCCCCCCCCCCCC | inactive |  |
| CC(=C(CCOC(=O)C(C)C)SSC(CCOC(=O)C(C)C)=C(C)N(C=O)Cc1cnc(C)nc1N)N(C=O)Cc1cnc(C)nc1N | inactive |  |
| COC(=O)CCCCCCCC(=O)OC | inactive |  |
